MITF TRPM1 HTS = activators of MITF-driven TRPM1 promoter reporter, primary screen, cell-based, SK-MEL-5, luciferase, single point; SK-MEL-5 TRPM1-promoter luciferase, 24 h; % of positive control, neutral wells = 0; activation, % at 12.5 µM; 300,000 compounds, 0.75% hits;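 active = mean activation of at least 80% with every replicate also reaching 80%; inconclusive = mean reaches 80% but some replicate falls short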
Wnt bcat act = Wnt/beta-catenin pathway activators, primary screen, cell-based, plate reader, single point | activation, % at 9.35 µM | Wnt/beta-catenin reporter cell assay, activator | AID 743398, 2014 | 300,000 compounds, 1.2% hits; in the data active = activation above about 30%, passing the limit was not always enough; inconclusive = no clear call, values can overlap the other calls
MLL AF4-AF9 inh = inhibitors of AF4 peptide binding to AF9, primary screen, biochemical, AlphaScreen, biotin-AF4 peptide, FLAG-AF9, single point. Protein AF-9 (Homo sapiens), P42568. inhibition, % at 10 µM. 350,000 compounds, 0.47% hits. AID 651704, 2012;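 active = every replicate reaching a set inhibition limit, whatever the replicate mean, cut at about 25% in these data; inconclusive = mean inhibition reaches that limit but some replicates miss it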
Target sequence (P42568 whole entry, looked up): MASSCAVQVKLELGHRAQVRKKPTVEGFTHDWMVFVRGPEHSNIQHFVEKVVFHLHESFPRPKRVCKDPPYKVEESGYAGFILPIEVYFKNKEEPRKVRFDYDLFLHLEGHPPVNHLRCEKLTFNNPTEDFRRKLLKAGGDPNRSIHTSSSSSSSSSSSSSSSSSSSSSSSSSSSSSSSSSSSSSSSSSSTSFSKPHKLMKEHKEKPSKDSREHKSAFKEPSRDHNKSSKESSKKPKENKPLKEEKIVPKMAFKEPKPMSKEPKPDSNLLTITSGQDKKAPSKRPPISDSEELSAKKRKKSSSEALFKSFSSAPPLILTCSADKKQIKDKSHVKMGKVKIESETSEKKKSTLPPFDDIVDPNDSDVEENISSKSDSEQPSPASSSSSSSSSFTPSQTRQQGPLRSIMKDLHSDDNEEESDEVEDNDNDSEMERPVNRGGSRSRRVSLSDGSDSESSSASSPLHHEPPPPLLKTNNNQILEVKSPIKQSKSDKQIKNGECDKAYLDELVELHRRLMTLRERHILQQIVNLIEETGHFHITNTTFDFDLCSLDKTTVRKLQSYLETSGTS
SMARCA2 activ = SMARCA2 (BRM) function activators, primary screen, cell-based, luminescence, high throughput. 370,000 compounds, 1% hits. activation, % at 9.1 µM. MG213 cells, MMTV-luciferase reporter, dexamethasone, overnight; in the data active = activation above about 7.8%
esBAF inh = Bmi1 luciferase reporter increase in mESCs, primary screen, esBAF inhibitor project, mouse ES cells, Bmi1 luciferase knock-in, single point. AID 602393, 2012. reporter increase, % at 12.5 µM. 350,000 compounds, 2% hits. 24 h; 100% = twice the neutral-well signal; in the data active = activation above about 40%; inconclusive = no clear call, values can overlap the other calls;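 also: a rise in the Bmi1 reporter signal indicates esBAF inhibition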
FGF22 binding = binders of human FGF22 protein, primary screen, FGF22 synaptogenesis inhibitor project, biophysical, thermal shift, single point | activity (Tm shift, normalised), % at 9.99 µM | recombinant FGF22 thermal shift, SYPRO orange fluorescence; percent of sucrose octasulfate shift, DMSO zero | 340,000 compounds, 1.5% hits | Fibroblast growth factor 22 (Homo sapiens), Q9HCT0;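 active = mean Tm shift, scaled 0 neutral to 100 positive control, at about 1.3% or above, every replicate too, limit read from the data; inconclusive = no clear call, values can overlap the other calls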
Hits are given with their value. The list is not random: actives were taken first. Their share in the collection is about 4.3%.

`CO[C@@H]1CN(C)C(=O)c2cc(NS(C)(=O)=O)ccc2OC[C@@H](C)N(C(=O)C2CC2)C[C@H]1C` gave MLL AF4-AF9 inh inactive, esBAF inh inactive and FGF22 binding inactive.
Screening O=C([C@H]1[C@H](CO)[C@H]2Cn3c(ccc(-c4ccccc4F)c3=O)[C@@H]1N2C(=O)C1CCC1)N1CCCCC1 returned MLL AF4-AF9 inh inactive, esBAF inh inactive and FGF22 binding inactive.
O=C1NC[C@H](c2ccccc2)OC(=O)[C@@H](Cc2ccc(F)cc2)C/C=C\C[C@H]1CC(=O)N(CCO)Cc1ccccc1 was read as MITF TRPM1 HTS inactive, Wnt bcat act inactive, MLL AF4-AF9 inh inactive, SMARCA2 activ inactive, esBAF inh 44.5 and FGF22 binding inactive.
`O=C(c1cc2ccccc2o1)N1CCN(Cc2nc3ccccc3s2)CC1` gave Wnt bcat act inactive, MLL AF4-AF9 inh inactive, SMARCA2 activ inactive, esBAF inh 45 and FGF22 binding inactive.
For C[C@@H]1CN([C@H](C)CO)C(=O)c2cc(NS(C)(=O)=O)ccc2O[C@@H]1CN(C)C(=O)NC1CCCCC1 the results were MLL AF4-AF9 inh inactive, esBAF inh inactive and FGF22 binding inactive.
For CCOCC(=O)N1CCN(Cc2ccc3c(c2)OCO3)CC1 the results were MITF TRPM1 HTS inactive, Wnt bcat act 31, MLL AF4-AF9 inh inactive, SMARCA2 activ inactive, esBAF inh inactive and FGF22 binding inactive.
For CCCCCCCCN1C(=O)[C@@H](CC(=O)NCCC(C)C)C[C@@]2(C(=O)OC)C1=C[C@H](C1CCCC1)O[C@@H]2C the results were Wnt bcat act inactive, MLL AF4-AF9 inh inactive, SMARCA2 activ inactive and FGF22 binding inactive.
Screening C[C@H]1CN([C@@H](C)CO)C(=O)c2cc(N(C)C)ccc2O[C@H]1CN(C)Cc1ccc(-c2ccccc2)cc1 returned MLL AF4-AF9 inh 33, esBAF inh inactive and FGF22 binding inactive.
Screening Clc1ccc(-c2nc3ccccc3[nH]2)cn1 returned MITF TRPM1 HTS inactive, Wnt bcat act inactive, MLL AF4-AF9 inh inactive, SMARCA2 activ inactive, esBAF inh 50 and FGF22 binding inactive.
Cc1cc(N2CCCCC2)nc(SCC(=O)c2ccccc2)n1 was read as Wnt bcat act inconclusive, SMARCA2 activ inactive and esBAF inh 53.
`Cc1nc2ccc(NC(=O)C3COc4ccccc4O3)cc2s1` (stereo unspecified) gave MITF TRPM1 HTS inconclusive, Wnt bcat act inactive, MLL AF4-AF9 inh inactive, SMARCA2 activ inactive, esBAF inh inactive and FGF22 binding inactive.
For CCCCOC(=O)c1ccc(Nc2ncnc3nc[nH]c23)cc1 the results were MITF TRPM1 HTS inactive, Wnt bcat act inactive, MLL AF4-AF9 inh inactive, SMARCA2 activ inactive, esBAF inh 48.4 and FGF22 binding inactive.
Screening CCOc1ccc(-n2c(COc3ccc(C)cc3)nnc2SCC(N)=O)cc1 returned Wnt bcat act 71, SMARCA2 activ inactive and esBAF inh inactive.
Screening Cc1ccc(NC(=O)NC2CCCCC2)cc1Cl returned MITF TRPM1 HTS inconclusive, SMARCA2 activ inactive and esBAF inh 85.
`CC(=O)N1[C@@H](CO)[C@H](c2ccccc2)[C@@H]1CN(C(=O)NC(C)C)C1CCCC1` gave MLL AF4-AF9 inh inactive, esBAF inh inactive and FGF22 binding inactive.
Screening CO[C@H]1CC[C@H]2CCN(C)C(=O)C[C@H](c3ccccc3)CN(C)C(=O)c3cc(C#N)ccc3OC[C@H]1O2 returned MLL AF4-AF9 inh inactive, esBAF inh inactive and FGF22 binding inactive.
`CCC(=O)N1[C@H](CO)[C@@H](c2ccccc2)C12CN(C(=O)NC1CCCC1)C2` gave MLL AF4-AF9 inh inactive and FGF22 binding inactive.
For CCOCc1[nH]c(=S)[nH]c(=O)c1Cc1ccc(OCC)cc1 the results were MITF TRPM1 HTS inactive, Wnt bcat act inactive, MLL AF4-AF9 inh inactive, SMARCA2 activ inactive and FGF22 binding 43.3.
Nn1nnc2ccccc21 was read as MITF TRPM1 HTS inactive, Wnt bcat act inactive, MLL AF4-AF9 inh inactive, SMARCA2 activ inactive, esBAF inh inactive and FGF22 binding inactive.
For CC(=O)Nc1ccc(OCCC[n+]2ccccc2)cc1 the results were MITF TRPM1 HTS inactive, Wnt bcat act inactive, MLL AF4-AF9 inh 31, SMARCA2 activ inactive and FGF22 binding inactive.
CCC(=O)N1C[C@@H]2[C@H](c3ccccc31)[C@H](CO)N2C(=O)Nc1ccccc1F was read as MLL AF4-AF9 inh inactive, esBAF inh inactive and FGF22 binding inactive.
Screening Cc1cccc(NC(=O)NC(C)C(c2ccccc2)N2CCN(C)CC2)c1 (stereo unspecified) returned MITF TRPM1 HTS inactive, Wnt bcat act inactive, MLL AF4-AF9 inh inactive, SMARCA2 activ inactive and FGF22 binding 43.
`N#Cc1cc2c(nc1SCc1ccccc1)CCCC2` gave MITF TRPM1 HTS inactive, Wnt bcat act inactive, MLL AF4-AF9 inh inactive, SMARCA2 activ inactive and FGF22 binding inactive.
For CCc1ccc(/C=N/NC(=O)c2c[nH]c3ccccc23)s1 the results were MITF TRPM1 HTS 89, Wnt bcat act inconclusive, SMARCA2 activ inactive and esBAF inh inactive.
Screening Cc1ccc2oc(C(=O)N(Cc3ccc(N(C)C)cc3)C3CCS(=O)(=O)C3)c(C)c2c1 (stereo unspecified) returned MITF TRPM1 HTS inactive, Wnt bcat act inactive, MLL AF4-AF9 inh inactive, SMARCA2 activ inactive, esBAF inh inactive and FGF22 binding inactive.
`O=C(NCCCCCCNC(=O)c1ccccc1O)c1ccccc1O` gave MITF TRPM1 HTS inactive, Wnt bcat act inactive, MLL AF4-AF9 inh inactive, SMARCA2 activ inactive, esBAF inh inactive and FGF22 binding inactive.
CO[C@@H]1CN(C)C(=O)c2cc(NC(=O)c3nc4ccccc4s3)ccc2OC[C@@H](C)N(Cc2cccnc2)C[C@@H]1C was read as MLL AF4-AF9 inh inactive, esBAF inh inactive and FGF22 binding inactive.
For Cn1c(=O)c(C(=O)Nc2ccccc2S(N)(=O)=O)c(O)c2ccccc21 the results were MITF TRPM1 HTS inactive, Wnt bcat act inactive, MLL AF4-AF9 inh inactive, SMARCA2 activ inactive, esBAF inh 52 and FGF22 binding inactive.
For CCCCNC(=O)C[C@@H]1C(=O)N(Cc2ccc(OC)cc2)C2=CCN(C(=O)OC(C)(C)C)C[C@]21C(=O)OCC the results were SMARCA2 activ inactive.
For Cc1ccccc1S(=O)(=O)N1CCC(c2nc3ccccc3o2)CC1 the results were SMARCA2 activ inactive.
O=C(N/N=C/c1ccc(OC(F)F)cc1OC(F)F)c1cccc(S(=O)(=O)N2CCOCC2)c1 was read as MITF TRPM1 HTS inactive, Wnt bcat act inactive, MLL AF4-AF9 inh inactive, SMARCA2 activ inactive and FGF22 binding 44.
